# Test results from PubChem BioAssay AID2782 (National Center for Advancing Translational Sciences (NCATS), 2010).
# Records with an inconclusive call do not appear. The source made the active and inactive calls. Calls follow the shape of the dose curve; as a rule, active = well fitted inhibition curve with a large enough effect in the polarisation, with a control signal flat (not every such curve was filed as active); inconclusive = small, poorly fitted or top-dose-only effect, or effect the other way, or a change in a side signal; inactive = no such curve, though single readings can be large or run the other way; the % refers to the polarisation.
# Test: Confirmation of Inhibitors Targeting the Menin-MLL Interaction in MLL Related Leukemias: Competition With Texas Red Labeled MLL-derived Mutant Peptide
# Details: fluorescence polarization, Texas Red MLL peptide displacement; series mostly up to 288 µM; FP change, negative = inhibition: at the top concentration
# Description: qHTS Assay for Inhibitors Targeting the Menin-MLL Interaction in MLL Related Leukemias
# NIH Chemical Genomics Center [NCGC]
# NIH Molecular Libraries Probe Centers Network [MLPCN]
# Assay Submitter (PI): Jolanta Grembecka, Tomasz Cierpicki, University of Virginia
# Translocations of the MLL (Mixed Lineage Leukemia) gene are frequently found in human leukemias affecting both children and adults. Fusion of MLL to one of more than 60 genes results in generation of oncogenic proteins upregulating Hox genes, which are vital to blood cell development. Patients harboring fusion of the MLL gene suffer from aggressive leukemias and respond poorly to available therapies. All of the oncogenic fusion proteins have a preserved N-terminal fragment of MLL that has been identified to interact with menin. It has been recently discovered that association with menin is critical to the leukemogenic activity of the MLL fusion oncoproteins. Selective targeting of the menin-MLL interaction could provide an attractive therapeutic approach to develop novel drugs for MLL-related leukemias. Small molecules blocking the menin-MLL interaction should reverse the oncogenic potential of MLL fusion proteins.
# We have developed and optimized a fluorescence polarization-based assay for the identification of Menin-MLL inhibitors. The assay was run employing two different MLL-derived peptides. The present assay uses a 12 amino acid peptide labeled with fluorescein at its N-terminus. This peptide consists of the menin high affinity binding motif from MLL and is potently bound by menin. Another peptide with a mutated sequence, labeled with Texas Red, was used in parallel as a less stringent screen for inhibitors.
# The present assay was run to confirm the activity of hits from the primary screen using the peptide with a mutated sequence, labeled with Texas Red.
# The Menin protein, the MLL-wild type (w.t.) derived peptide (N-terminal 12 amino acids), the MLL-derived peptide labeled with Texas Red and the MLL-w.t. peptide labeled with Fluorescein were kindly supplied by laboratory of Dr. Jolanta Grembecka, University of Virginia. All protein and peptide solutions were stored in single use aliquots at -80C. The Eu3+ Cyrptate-conjugated mouse monoclonal antibody anti-6 Histidine (Eu3+-AB) and the Streptavidin-XL665 conjugate (XL665) were purchased from Cisbio International (Bedford, MA). All antibody and XL665 conjugate solution stocks were stored in single use aliquots at -20C. The Buffer components for all assays were purchased from Sigma-Aldrich (St. Louis, MO) and Invitrogen (Carlsbad, CA).
# 1. FP reaction buffer: 50 mM Tris-HCl pH 7.5, 50 mM NaCl, 1mM DTT.
# Before use, 0.05% BSA is added.
# 2. Menin protein, MLL-w.t. labeled with fluorescein, MLL-mutant peptide labeled with texas red.
# Stored in singe use aliquots at -80C.
# 3. MLL-w.t. unlabeled peptide as positive control: 10 uM final in FP buffer.
# 1. Prepare Menin at 200 nM, MLL-w.t.-fluorescein at 25 nM, and MLL-mutant-texas red at 50 nM mixture in FP buffer.
# 2. Prepare Menin at 200 nM, MLL-w.t.-fluorescein at 25 nM, MLL-mutant-texas red at 50 nM, and 10 uM MLL-w.t. unlabeled mixture in FP buffer.
# 3. Prepare MLL-w.t.-fluorescein at 25 nM and MLL-mutant-texas red at 50 nM mixture in FP buffer.
# 3. Dispense 4 ul per well of reagent in step 1 in columns 2, 4 - 48 in a black 1536 well plate, dispense 4 ul per well of reagents from steps 2 and 3 in columns 1 and 3 respectively. Incubate plate at ambient for 15 minutes.
# 4. Transfer 23 nl per well of compound to plate and incubate at ambient for 1 hr.
# 5. Read fluorescence polarization for each label using the PerkinElmer Envision.
# Envision protocol for fluorescein: FITC FP Dual Enh Mirror, Excitation filter 480, Emission filter (1) P-pol 535, Emission filter (2) S-pol 535
# Envision protocol for texas red: FP Dual Enh Mirror, Excitation filter 555, Emission filter (1) P-pol 632, Emission filter (2) S-pol 632
# % is scaled to controls: 0 for no effect and ±100 for the full control effect; potency is read from the fitted curve at half-maximal effect.
Structure (SMILES),"FP change, negative = inhibition",Potency
OC12C3C4CC5C6C4C1C6C(C53)N2CCc1cccc(F)c1 (centres undefined),22.9% [at 94.6 µM] (inactive),
O=C(O)CN1C(=O)CN=C(c2ccccn2)c2cc(Cl)ccc21,-13.2% (inactive),
COc1ccc(C(O)P(=O)(Oc2ccccc2)Oc2ccccc2)cc1 (centres undefined),-9.59% (inactive),
c1cc2cc(c1)C[n+]1ccc(c3ccccc31)NCc1ccc(cc1)CNc1cc[n+](c3ccccc13)C2,,100 µM (active)
C[C@@H]1CC[C@@]2(NC1)O[C@H]1C[C@H]3[C@@H]4CC=C5C[C@@H](O)CC[C@]5(C)[C@H]4CC[C@]3(C)[C@H]1[C@@H]2C,28.8% [at 94.6 µM] (inactive),
Cc1cc(C(=O)NP(=O)(N2CCOCC2)N2CCOCC2)c(C)n1C1CC1,-16.8% [at 94.6 µM] (inactive),
O=C(Nc1ccc2ccccc2c1)c1nn(C23CC4CC(CC(C4)C2)C3)cc1Br,45.4% (inactive),
C[N+](C)(C)CC#CCN1CCCC1=O,-6.23% (inactive),
CC[C@]12C=CCN3CC[C@@]4(c5ccc(OC)cc5N(C)[C@H]4[C@@](O)(C(=O)OC)[C@@H]1OC(C)=O)C32 (some centres undefined),17.2% [at 94.6 µM] (inactive),
O=C1NC(=O)C(=Cc2ccc3ccccc3c2)C(=O)N1,21.9% (inactive),
CCOP(=O)(OCC)C(NC(=O)c1ccccc1C)C(Cl)(Cl)Cl (centres undefined),-1.99% (inactive),
CCCCn1c(=O)c(C(=O)Nc2ccsc2C(=O)OC)c(O)c2ccccc21,,14.2 µM (active)
COc1cc(/C=N/n2cnnc2)ccc1OC(=O)N(C)C,-22.9% (inactive),
CCCCCn1c(=O)c(C(=O)Nc2nc(CC(=O)OCC)cs2)c(O)c2ccccc21,30.7% (inactive),
